Bioassay records (PubChem BioAssay)
In the library only some 2.4% were active in any assay of this set; here they are far more common.
D2 antagonist: D2 dopamine receptor (human) antagonism; P14416; AID 485344; HEK293 TREx D2 cells, calcium flux, dopamine EC80; inhibition, % at 10 µM; 340,000 tested, 2% active; in the data active means inhibition above about 30%; inactive means below that, where a call was filed
Target sequence (P14416 whole entry, looked up): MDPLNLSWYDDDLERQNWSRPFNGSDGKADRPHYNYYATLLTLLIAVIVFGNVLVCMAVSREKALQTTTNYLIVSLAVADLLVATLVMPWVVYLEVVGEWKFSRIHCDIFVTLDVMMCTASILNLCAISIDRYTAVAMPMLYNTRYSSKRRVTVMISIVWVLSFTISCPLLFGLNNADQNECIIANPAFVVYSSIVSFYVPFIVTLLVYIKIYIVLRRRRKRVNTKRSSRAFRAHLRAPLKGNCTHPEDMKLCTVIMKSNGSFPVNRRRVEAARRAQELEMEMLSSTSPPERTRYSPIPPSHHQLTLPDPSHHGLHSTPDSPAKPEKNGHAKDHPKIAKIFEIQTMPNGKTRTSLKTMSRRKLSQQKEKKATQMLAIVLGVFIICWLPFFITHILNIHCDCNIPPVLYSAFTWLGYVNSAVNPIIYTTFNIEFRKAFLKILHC
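Dopamine at EC80 is the agonist stimulus; test compounds precede it by 180 s. Calcium flux read kinetically in a force-coupled, inducible HEK293 T-REx D2 cell line.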
D2 PAM-1: positively modulates the human D2 dopamine receptor allosterically. HEK293 T-REx D2, calcium flux, EC20 dopamine potentiation. potentiation, % at 10 µM. 340,000 tested, 0.34% active. AID 485347;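 active means potentiation over 3 SD above the plate norm, cut at about 30% in these data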
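Potentiation of an EC20 dopamine calcium response is measured in a force-coupled, tetracycline-inducible Hek293 Trex D2 line. Compound-only kinetic reads over 180 s flag agonists before dopamine addition.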
D2 PAM-2: human D2 receptor positive allosteric modulation | P14416 | DiscoveRx D2 beta-arrestin cells, luminescence, 90 min; 100% = 57 uM dopamine signal | potentiation, % (no concentration beside the values) | 360,000 tested, 0.23% active; in the data active means potentiation above about 50%; inconclusive means mostly about 30% to 49%
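PathHunter beta-arrestin assay in DiscoveRx D2 cells. Compounds were added with an EC20 of dopamine (50 nM final) for 90 min at 37 deg C. Luminescence was read 1 h after detection reagent, with 57 uM dopamine as the EC100 control.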
D2 ag-1: human D2 receptor agonism in beta-arrestin assay; DiscoveRx PathHunter D2 beta-arrestin, luminescence, 90 min; 100% = 57 uM dopamine signal; activation, % (concentration not given with the values); 360,000 tested, 0.084% active; AID 624465; in the data active means activation above about 40%; inconclusive means between about 15% and that limit
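DiscoveRx PathHunter D2 beta-arrestin cells (2,100/well) attached overnight, then compound-stimulated 90 min at 37 C in HBSS/10 mM HEPES/0.1% Tween-20 buffer; beta-galactosidase complementation read by luminescence after 1 h at ambient temperature. Dopamine 57 uM final (EC100) as control.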
D2 ag-2: agonists of human D2 dopamine receptor; P14416; HEK293 T-REx D2 cells, calcium flux agonist mode; activation, % at 2 µM; 340,000 tested, 0.53% active;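 active means activation over 3 SD above normal in the single-dose calcium agonist read, cut at about 30% in these data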
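HEK293 Trex D2 cells, tetracycline-induced, o/n 30 C 5% CO2; no-wash Ca dye, RT 30–90 min; 10-cycle baseline, 23 nl cpd added, kinetic Ca read 180 s; agonist hits = positive Ca response.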
Large screens that a line does not name were inactive.

Nc1c(Cl)cc(C2=NCCn3c2c2ccc(C(F)(F)F)cc2[n+]3[O-])cc1Cl	none
O=C1CC(c2ccccc2)CN1C(=O)c1cccnc1 (stereo unspecified)	none
COc1ccc(NS(=O)(=O)c2ccc3c(c2)CCC(=O)N3)cc1O	none (no result: D2 antagonist, D2 ag-2)
Cc1ccc(N2CC(NC(=O)C3CCCCC3)CC2=O)cc1 (stereo unspecified)	none (no result: D2 antagonist, D2 PAM-2, D2 ag-1)
CCCOc1ccc(-c2c(C(=O)N/N=C/c3ccc(C)cc3)nnn2-c2nonc2N)cc1	none
COc1ccc(-n2nnnc2SCC(=O)c2ccc3c(c2)OCCO3)cc1	D2 PAM-1 34
COC(=O)c1ccccc1NC(=O)CSc1nc2ccsc2c(=O)n1CCC(C)C	none (no result: D2 antagonist, D2 PAM-2, D2 ag-1)
Cc1ccc2c(c1)c(=O)c(Br)c(C)n2Cc1ccccc1	D2 antagonist 56.3
Cc1oc(-c2cccs2)nc1CN1CCC(c2ccccc2)CC1	D2 antagonist 83
CCOc1ccc(CN2CCC(Cc3ccccc3)CC2)cc1	D2 antagonist 30.4
CN(C(=O)CN1CCN(c2cnn(-c3ccccc3)c(=O)c2Cl)CC1)C1CCS(=O)(=O)C1 (stereo unspecified)	D2 antagonist 33
Cc1ccc2c(nc3s/c(=C\c4ccc(-c5ccccc5C(=O)O)o4)c(=O)n32)c1C	D2 ag-2 40
COCCn1c(SCC(=O)NCc2ccc3c(c2)OCO3)nnc1C(C)C	none
CCN1C(=O)[C@H]2[C@@H](c3ccc(-c4ccc(C(C)=O)cc4)c(OC)c3)N[C@@](Cc3ccccc3)(C(=O)OC)[C@H]2C1=O	D2 antagonist 32
CCOC(=O)CSc1nc(C)nc2c1sc1nc(C)c(C(C)=O)c(-c3ccc(OC)cc3)c12	D2 antagonist 39.6
CC(C)c1ccc(Nc2ncnc3c2c(-c2ccccc2)cn3-c2ccccc2)cc1	none (no result: D2 antagonist, D2 PAM-2, D2 ag-1)
COc1ccc(CN(C(=O)c2cc3ccccc3oc2=O)C2CCS(=O)(=O)C2)cc1OC (stereo unspecified)	none
COCC(=O)Nc1ccc(OC)c(Cl)c1	D2 antagonist 37
COc1ccc(Cl)cc1NS(=O)(=O)c1cccc(C(=O)NCC(c2ccco2)N2CCCC2)c1 (stereo unspecified)	D2 antagonist 38.5
O=C(Nc1nc2c(s1)CN(Cc1ccccc1)CC2)C1CCC1	D2 antagonist 51.4
CN(CCCNC(=O)c1cccn2c(=O)c3ccccc3nc12)Cc1ccccc1	D2 antagonist 31.0
CCN(CC)CCNC(=O)c1ccc(NC(=O)COc2ccc3c(c2)CCC3)cc1	D2 antagonist 32
COc1ccc(CNCc2ccc(OC)c3ccccc23)cc1	none
COc1ccc(CNc2nc(=S)[nH]c3cc(OC)c(OC)cc23)cc1	D2 antagonist 34
CC(=O)c1cccc(NC(=O)NCCc2c[nH]c3ccccc23)c1	none
CCc1ccccc1N1CC(C(=O)Nc2cc(S(=O)(=O)N3CCCC3)ccc2Cl)CC1=O (stereo unspecified)	none
FC(F)(F)c1cccc(N2CCN(CC3CC=CCC3)CC2)c1 (stereo unspecified)	D2 antagonist 73
CSc1ccc(CN2CCN(CC=C(C)C)C(CCO)C2)cc1 (stereo unspecified)	D2 antagonist 33.0
CCC(Sc1nc2ccccc2c2nc(-c3ccccc3)nn12)C(=O)Nc1cccc(OC)c1 (stereo unspecified)	none (no result: D2 antagonist, D2 PAM-2, D2 ag-1)
O=C(CN1C(=O)NC2(CCCCCC2)C1=O)Nc1ccc(Cl)c([N+](=O)[O-])c1	none (no result: D2 antagonist, D2 PAM-1, D2 ag-2)
Cc1cc(C)c(-c2cc(C(F)(F)F)no2)c(=O)[nH]1	D2 antagonist 32.3
CC1(C)CC(=O)C(=Cc2cn(CCC#N)nc2-c2ccc(Cl)cc2)C(=O)C1	none
CN1CC[C@@H]2C(=O)N3CCc4ccc(-c5ccc6c(c5)OCO6)cc4[C@@H]3C[C@@H]21	none (no result: D2 antagonist, D2 PAM-1, D2 PAM-2, D2 ag-2)
OC(CNCc1ccc(Cl)cc1)COc1ccccc1 (stereo unspecified)	D2 antagonist 49
CCc1cc2c(NC(Cc3c[nH]c4ccccc34)C(=O)O)nc(C)nc2s1 (stereo unspecified)	D2 antagonist 34
Cc1cc(NC(=O)CSc2nc(=O)n3cc(Cl)ccc3n2)no1	none (no result: D2 antagonist, D2 PAM-1, D2 ag-2)
Cc1ccc2c(Sc3ccc(Cl)cc3)c(C(=O)N3CCCCC3)[nH]c2c1	none (no result: D2 antagonist, D2 PAM-2, D2 ag-1)
N/C(=N\OC(=O)c1ccc(Cl)c([N+](=O)[O-])c1)c1ccccc1	D2 PAM-2 94.3
CC(C)(C)OC(=O)N1CCC(c2c(C(=O)O)cnn2-c2ccccc2Cl)CC1	none
Cc1c(C(=O)N2CCCC2)oc2c1-c1nn(CC(=O)NCCCN3CCCCC3)cc1CC2	D2 antagonist 37
CCCCN1CNC(=S)N(Cc2ccccc2)C1	none
Cc1cccc(N2CCN(C(=O)CCn3c(=O)[nH]c4ccsc4c3=O)CC2C)c1 (stereo unspecified)	D2 PAM-2 inconclusive, D2 ag-1 56
Cc1nc2nc(SCC(=O)c3cccc([N+](=O)[O-])c3)[nH]c2cc1Br	D2 antagonist 38.3
Cc1ccnc(SCCn2c(N3CCCCC3)nc3c2c(=O)[nH]c(=O)n3C)n1	D2 PAM-1 30.8 (no result: D2 PAM-2, D2 ag-1)
C[C@@H](CN1C2=NC[C@H](C)N2C[C@H]1Cc1ccc(O)cc1)NC(=O)CCC1CCCCC1	D2 antagonist 52
Cc1ccc(C(C)C)c(OCc2nn(CC(=O)c3ccc(Cl)cc3)c3[n+]2CCCCC3)c1	D2 antagonist 33
CCCn1c(O)c(CN2CCCCC2)c(C)c(C#N)c1=O	D2 PAM-2 64
Cc1cc(N/N=C/c2ccc(O)cc2O)nc(-c2ccccc2O)n1	D2 PAM-2 inconclusive, D2 ag-1 41.5
CCCN1CC23C=CC(O2)C(C(=O)O)C3C1=O (stereo unspecified)	D2 antagonist 48
CC(=O)c1ccc(N2CCN(C(=O)CN3C(=O)NC4(CCCCC4)C3=O)CC2)c(F)c1	D2 antagonist 30.7
O=C(NCc1cccnc1)Nc1cccc(C(F)(F)F)c1	none
O=C(NC1CCCC1)C(c1ccccn1)N(C(=O)c1csnn1)c1ccccc1Br (stereo unspecified)	none
COc1ccc(S(=O)(=O)N2CCCCC2)cc1NC(=O)CNc1ccccc1C(C)=O	none
O=C(O)CC(NC(=O)c1ccco1)c1ccco1 (stereo unspecified)	none
N/C(=N\OC(=O)c1cccc2ccccc12)c1cccc([N+](=O)[O-])c1	D2 PAM-2 83, D2 ag-1 inconclusive
COc1ccc(Cl)cc1C(=O)NCCCn1ccnc1	none
CC(NC(=O)CN1C(=O)NC2(CCCC2)C1=O)c1ccc(Cl)cc1Cl (stereo unspecified)	none (no result: D2 antagonist, D2 PAM-1, D2 ag-2)
Cc1ccc(CSCCNS(=O)(=O)c2ccccc2)cc1	none
CC1(C(=O)NCc2cccnc2)Cc2c(-c3cccc(C(F)(F)F)c3)ccnc2O1 (stereo unspecified)	none (no result: D2 antagonist, D2 PAM-1, D2 ag-2)
CN1CCN(C(c2cccc(Cl)c2)c2ccccc2Cl)CC1 (stereo unspecified)	D2 antagonist 82.6
Cc1cc(C)c(S(=O)(=O)n2cnc(C)c2)c(C)c1	none (no result: D2 antagonist, D2 PAM-2, D2 ag-1)
Cc1ccc(CCNC(=O)C2CCN(S(=O)(=O)c3c(C)nn(C)c3C)CC2)cc1	none
COc1ccc(NC(=S)N(CCCN2CCCC(C)C2)Cc2cccs2)cc1 (stereo unspecified)	D2 antagonist 49 (no result: D2 PAM-1)
CCN(CC)S(=O)(=O)c1ccc(O)c(NC(=O)CN2CCc3ccccc3C2)c1	none
COc1ccc(C(=O)C(C)OC(=O)c2sc(C)nc2C)cc1 (stereo unspecified)	D2 antagonist 31.0
